According to PubChem BioAssay (NCI):
Compounds without any hit were thinned out: in the full panel of roughly 79,000, 15% have a hit. Unmarked numbers belong to inactive results. Calls of active or inactive are those of the source. Cut-off read from the data, not from the text of the source: active = growth inhibition above about 70%; inactive = the rest.

How the values were obtained:
[1] = NCI Yeast Anticancer Drug Screen. Data for the rad50 strain (AID 155);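 note: 0% = growth of vehicle-only cultures of the same strain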; details: S. cerevisiae rad50 strain growth inhibition; at 50.0 µM; hits give high values
In short: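 A DNA repair-deficient yeast mutant serves as the test organism; compound-induced growth inhibition is calculated against vehicle-treated cells.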

[2] = NCI Yeast Anticancer Drug Screen. Data for the mec2-1 strain (AID 157); details: S. cerevisiae mec2-1 strain, at 50.0 µM, hits give high values
In short: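 Mutant yeast (mec2-1) grown with compound; growth inhibition relative to vehicle control reported.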

[3] = NCI Yeast Anticancer Drug Screen. Data for the sgs1 mgt1 strain (AID 161);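 note: 0% = growth of cultures given vehicle only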; details: S. cerevisiae sgs1 mgt1 strain, at 50.0 µM, hits give high values
In short: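 Percent growth inhibition was derived by comparing compound-exposed mutant yeast with vehicle-exposed cultures. The strain carries alterations in DNA damage repair.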

[4] = NCI Yeast Anticancer Drug Screen. Data for the cln2 rad14 strain (AID 165);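 note: 0% = growth equal to vehicle treated cultures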; details: S. cerevisiae cln2 rad14 strain, at 50.0 µM, hits give high values
In short: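 Readout is yeast growth inhibition versus vehicle-treated controls, using a strain with cln2 and rad14 alterations exposed to compound.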

[5] = NCI Yeast Anticancer Drug Screen. Data for the bub3 strain (AID 167); details: S. cerevisiae bub3 mutant strain, at 50.0 µM, hits give high values
In short: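 Inhibition values come from growth of compound-treated mutant yeast normalised to vehicle-treated controls.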

[6] = NCI Yeast Anticancer Drug Screen. Data for the mlh1 rad18 strain (AID 175); details: S. cerevisiae mlh1 rad18 strain growth inhibition; at 50.0 µM; hits give high values
In short: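 Genetically defined yeast (DNA repair-deficient) exposed to compounds; growth inhibition determined relative to vehicle.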

| Structure (SMILES) | growth inhibition [1] | growth inhibition [2] | growth inhibition [3] | growth inhibition [4] | growth inhibition [5] | growth inhibition [6] |
| --- | --- | --- | --- | --- | --- | --- |
| O=NNc1cncc(Cl)n1 | -11.2% | -3.5% | -5.35% | -17.9% | -0.4% | -6.05% |
| COP1(=S)OCC2OC(n3cc(C)c(=O)[nH]c3=O)CC2O1 (stereo not given) | 0.55% | -17.2% | -12.8% | -9.1% | 23.1% | -9.25% |
| N#CC1(c2ccccc2)CCN(C2(c3ccccc3)CCCCC2)CC1 | -23.4% | -30.2% | -5.7% | 4.25% | -3.55% | -30.1% |
| COc1ccccc1P(=S)(c1ccccc1)c1ccccc1 | 31% | 24.3% | 17.6% | 38% | 27.2% | 24.2% |
| CSC(SC)=C(C(=O)O)P(=O)(O)O | -32.4% | -3.05% | -8.2% | 19.1% | -9.8% | -16.6% |
| Cc1cc(C(C)(C)C)ccc1O | 27.4% | -4.1% | 8.95% | 4.6% | 28.2% | 22% |
| C=CCN1CC2CN=NC2(C#N)C1 (stereo not given) | -10.8% | 6.45% | 0.65% | -22.3% | 6.7% | -4.95% |
| NP(=O)(OCCC(OCc1ccccc1)OCc1ccccc1)N(CCCl)CCCl (stereo not given) | 54.6% | 9.1% | 54.6% | 48.5% | 6.2% | 31.8% |
| Oc1ccccc1/C=N/Sc1ccccc1.Oc1ccccc1/C=N/Sc1ccccc1.[Ni+2] | 3.2% | -0.85% | 30.6% | -6.6% | 12.7% | 36% |
| COc1ccc2c(=O)c3ccccc3oc2c1CN(CCCl)CCCl | 19.9% | 16.4% | -5.2% | 13.2% | -3.1% | -8.25% |
| NC(=O)CCC(NC(=O)Cc1ccccc1)C(=O)O (stereo not given) (tested in a mixture with another compound) | -4.45% | -14.1% | 0.25% | -29.9% | -9.65% | 8.95% |
| Cc1cc(S(=O)(=O)F)ccc1O | -3% | -6.2% | -16.5% | -42.8% | -2.6% | -1.3% |
| CC(=O)C1=C(O)C2C3c4c[nH]c5cccc(c45)CC3C(C)(C)N2C1=O (stereo not given) | 22.6% | -11% | 23.9% | -12.8% | 15% | 21.8% |
| Cn1c(=O)oc(=O)c2ccccc21 | -0.45% | -15.3% | -17.4% | -3.1% | -27.4% | 6.85% |
| CC(C)(O)OC1COC(C2CS2)C1O (stereo not given) | 18.1% | 15.6% | 3.95% | 34.8% | 29.6% | -22.4% |
| O=C1NC(=S)N/C1=C/c1ccccc1O | 12.3% | 6.65% | -27.6% | -14.8% | -27.7% | -42.4% |
| O=[N+]([O-])C(CO)CCCC(CO)[N+](=O)[O-] (stereo not given) | 11.7% | -6% | 5.65% | -37.1% | -20.4% | 11.4% |
| CC(=O)Nc1cccc([As+](C)(C)C)c1 | 14.3% | 9.75% | -2.8% | -22.2% | -3.35% | 16.9% |
| CNC(=O)Oc1cc(C)cc(C(C)C)c1 | 14.3% | 0.05% | 1.6% | 9.15% | 1.3% | 6% |
| O=[As](O)(O)c1cccc(Cl)c1 | 9.3% | -0.25% | -13.8% | 1.85% | 1.9% | -0.9% |

| Structure (SMILES) | growth inhibition [1] | growth inhibition [2] | growth inhibition [3] | growth inhibition [4] | growth inhibition [5] | growth inhibition [6] |
| --- | --- | --- | --- | --- | --- | --- |
| O=c1[nH]cc(Cn2cccc3c(=O)ncnc2-3)c(=O)[nH]1 | 14.9% | 5.05% | -4.45% | -43.5% | -16.7% | -5.7% |
| CC1(C)N(C(=S)Nc2ccccc2)C1(C)C | 6.45% | 1.3% | 5.25% | -26.2% | -5.2% | 5.8% |
| c1ccc2nc(-c3ccc4ccccc4n3)ccc2c1 | -5.95% | -7.45% | -3.4% | -49.4% | -13.7% | -12.2% |
| CCCCCC(N)CC(=O)O (stereo not given) | 8.95% | -21.1% | 4.25% | 8.1% | -2.25% | 9.85% |
| N.N.N.N.N.N.[Br-].[Co+3] | -0.9% | 7.7% | -34.2% | 6.3% | -1.2% | 22.6% |
| [CH-]=C([CH2-])C.[Ni][Br].c1ccc([PH+](c2ccccc2)c2ccccc2)cc1 | 35.5% | 2.9% | 26.6% | -8.85% | -4.6% | -1.75% |
| CC(C)(C)c1cc(C=C(C#N)C#N)cc(C(C)(C)C)c1O | 4.3% | 10.6% | 7.55% | -32.8% | 48.6% | 6.45% |
| CC(=O)[CH-]C(C)=O.O=[N+]([O-])O.[NH-]C1CCCCC1[NH-].[Pt+4] (stereo not given) | 97.2% (active) | 98.5% (active) | 94.3% (active) | 98% (active) | 98.8% (active) | 94.8% (active) |
| CC(C)NC(=O)C(Cl)CCl (stereo not given) | 13.7% | 8.9% | 18.3% | 11.5% | 2.8% | 6.7% |
| CCCCOP(=S)(N1CCCCC1)N1CCCCC1 | -8.15% | 3.5% | 5.75% | 8.3% | 2.6% | 0.95% |
| O=[N+]([O-])c1ccc(SN2C3CCCCC32)c([N+](=O)[O-])c1 (stereo not given) | 3.85% | 11.7% | 6.1% | 7.85% | 11.8% | 22.7% |
| C[As+](c1ccccc1)(c1ccccc1)c1cccc2ccccc12 | 10.2% | 38.9% | 21.2% | -10.1% | 26.1% | 34.3% |
| O=C(COc1cccc(Cl)c1Cl)Nc1ccc[n+](Cc2ccc(S(=O)(=O)F)cc2)c1 | 20.4% | 0.15% | -5.45% | 31.2% | 7.4% | 28.6% |
| [Se]=P(c1ccccc1)(N1CC1)N1CC1 | 33.2% | 10.2% | 11.8% | 3.55% | -1.3% | 6.85% |
| C1CCN2COCC2C1 (stereo not given) | -16.2% | -16.9% | -38.5% | 0.7% | -17.2% | 22.4% |
| COC(=O)C1C(C)N1P(=O)(OC)OC (stereo not given) | 7.3% | 3.65% | -7.55% | -44% | -4.3% | 6.6% |
| N#Cc1ccc([N+](=O)[O-])cc1 | -1.15% | 9.25% | 1.7% | 1.2% | -43.8% | -43.9% |
| Cc1ccc(C(=O)C(C)N)cc1C (stereo not given) | -13.6% | -13% | -17.8% | 15.2% | 1.6% | 22.4% |
| COc1ccccc1CN1CCN(Cc2ccccc2OC)C1c1ccc(N(CCCl)CCCl)cc1 | -9.8% | -9.05% | -14.7% | -32.5% | -1.9% | -4.1% |
| COc1cc(C2(C)CCCCC2)c(OC)cc1C1(C)CCCCC1 | -8.1% | 1.25% | 23.4% | -69.2% | 2.75% | 9.15% |
